From the supplement of paper PMC9694430
Values joined by “and” are separate entries in the source; they are usually repeats but may differ in a detail not shown here. Equal entries are not always repeated.

Key:
Experiment in all cases: thermal shift delta Tm vs DMSO control; higher = stronger stabilization (binding)
Details in all cases: 12.5 µM; protein concentration 2 µM
[1] = test system: LOC_OS02G45750-cb003
Procedure, shortened: (§1)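 Rice kinase domain constructs were expressed in E. coli, purified, and tested by differential scanning fluorimetry with compound added in DMSO. Each well of a 96-well plate held 19.5 μl of 2 μM kinase in 100 mM potassium phosphate pH 7.5, 150 mM NaCl, 10% glycerol and 5 × SYPRO Orange, and fluorescence was read from 25°C to 95°C at 0.05°C/s. The melting temperature shift is the mean of triplicates, taken against protein with DMSO alone after Boltzmann fitting.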

[2] = test system: LOC_OS02G54510-cb004
Procedure, shortened: as §1

[3] = test system: LOC_OS03G04050-cb001
Procedure, shortened: as §1

[4] = test system: LOC_OS03G12390-cb001
Procedure, shortened: as §1

[5] = test system: LOC_OS03G27990-cb004
Procedure, shortened: as §1

[6] = test system: LOC_OS03G50450-cb001
Procedure, shortened: as §1

[7] = test system: LOC_OS03G50810-cb003
Procedure, shortened: as §1

[8] = test system: LOC_OS04G35114-cb001
Procedure, shortened: as §1

[9] = test system: T1, LOC_OS04G38480-cb003
T1 sequence (whole entry): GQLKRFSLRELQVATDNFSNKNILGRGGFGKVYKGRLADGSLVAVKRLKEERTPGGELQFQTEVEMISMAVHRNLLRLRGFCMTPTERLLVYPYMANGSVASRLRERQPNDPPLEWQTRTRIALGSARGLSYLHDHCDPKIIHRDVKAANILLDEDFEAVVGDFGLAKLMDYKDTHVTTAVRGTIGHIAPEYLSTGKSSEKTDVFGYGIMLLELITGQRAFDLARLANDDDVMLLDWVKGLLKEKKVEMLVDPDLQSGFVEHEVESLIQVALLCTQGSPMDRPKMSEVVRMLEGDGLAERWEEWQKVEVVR
Procedure, shortened: as §1

[10] = test system: T2, LOC_OS04G41100-cb001
T2 sequence (whole entry): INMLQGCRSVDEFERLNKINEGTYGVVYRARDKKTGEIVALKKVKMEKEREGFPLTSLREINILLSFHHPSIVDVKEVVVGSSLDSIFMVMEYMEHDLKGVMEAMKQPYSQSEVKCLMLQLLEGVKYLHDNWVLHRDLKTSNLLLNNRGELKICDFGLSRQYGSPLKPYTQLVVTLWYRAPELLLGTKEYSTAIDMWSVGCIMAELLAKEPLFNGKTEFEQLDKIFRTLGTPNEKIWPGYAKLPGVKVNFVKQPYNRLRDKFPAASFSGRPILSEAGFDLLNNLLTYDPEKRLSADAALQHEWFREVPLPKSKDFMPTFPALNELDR
Procedure, shortened: as §1

SMILES	thermal shift delta Tm [1]	thermal shift delta Tm [2]	thermal shift delta Tm [3]	thermal shift delta Tm [4]	thermal shift delta Tm [5]	thermal shift delta Tm [6]	thermal shift delta Tm [7]	thermal shift delta Tm [8]	thermal shift delta Tm [9]	thermal shift delta Tm [10]
CCn1c2ccccc2c2cc(Nc3ccnc(NCCCN4CCOCC4)n3)ccc21	0.77 °C	0.13 °C	0.05 °C	-0.48 °C	0.11 °C	0.22 °C	0.04 °C	1.09 °C	1.71 °C	0.46 °C
COc1ccc2[nH]cc(/C=C3\C(=O)Nc4ccc(NC(=O)CCN5CCCCC5)cc43)c2c1	4.5 °C	0.79 °C	0.56 °C	1.22 °C	1.19 °C	0.34 °C	3.45 °C	5.49 °C	2.41 °C	0.9 °C
O=C1NC(=O)/C(=C/c2ccc(-c3ccc(F)cc3O)o2)S1	2.33 °C	0.67 °C	1.72 °C	5.37 °C	1.51 °C	3.59 °C	2.55 °C	4.85 °C	4.16 °C	1.17 °C
CN1CCN(c2ccc(-c3ccncc3-c3cc(F)c(O)c(F)c3)cc2)CC1	0.61 °C	0.42 °C	0.42 °C	-0.07 °C	0.3 °C	0.59 °C	0.5 °C	1.01 °C	1.07 °C	0.43 °C
Cc1cnc(Nc2ccc(N3CCN(C)CC3)cc2)nc1Nc1cccc(S(=O)(=O)NC(C)(C)C)c1	2.16 °C	1.6 °C	0.74 °C	3.11 °C	1.77 °C	2.4 °C	3.61 °C	3.61 °C	2.7 °C	0.79 °C
CC(C)=CC[C@@H](O)C1=CC(=O)c2c(O)ccc(O)c2C1=O [Shikonin]	0 °C	-0.56 °C	0.62 °C	-4.26 °C	-2.32 °C	-1.22 °C	0 °C	3.21 °C	-2.82 °C	-0.35 °C
COc1ccc(-c2cc3nccn3c(Nc3ncccc3C(N)=O)n2)cc1OC	1.94 °C	0.42 °C	0.72 °C	6.82 °C	0.56 °C	1.07 °C	1.24 °C	1.36 °C	1.69 °C	1.04 °C
CN1CC(O)C2=C/C(=N/NC(N)=O)C(=O)C=C21 (stereo not given) [Carbazochrome]	0.38 °C	0.29 °C	0.65 °C	0.05 °C	0.64 °C	0.96 °C	0.41 °C	-0.02 °C	0.38 °C	0.2 °C
CC1(C)CNc2cc(NC(=O)c3cccnc3NCc3ccncc3)ccc21 [Motesanib Diphosphate (AMG-706)]	-0.06 °C	1.49 °C	0.4 °C	-0.39 °C	0.2 °C	-0.1 °C	0.3 °C	0.51 °C	0.65 °C	0.6 °C
Cc1cc(Nc2cc(N)ncn2)c(=O)n2c1C(=O)NC21CCCCC1	0.8 °C	0.09 °C	0.28 °C	0.13 °C	0.19 °C	0.47 °C	0.4 °C	0.45 °C	0.09 °C	0.53 °C
C=CC(=O)Nc1cc(Nc2nccc(-c3cn(C)c4ccccc34)n2)c(OC)cc1N(C)CCN(C)C [Osimertinib (AZD9291)]	1.63 °C	0.52 °C	0.78 °C	4.71 °C	0.93 °C	0.74 °C	2.65 °C	6.25 °C	2.86 °C	0.51 °C
CCS(=O)(=O)c1cccc(-c2cc(C(=O)NC3CCN(C)CC3)c(C)c3[nH]c4ncc(C)cc4c23)c1	5.63 °C	2.03 °C	-0.02 °C	6.67 °C	3.82 °C	3.53 °C	5.67 °C	6.23 °C	3.14 °C	0.65 °C
COc1ncc(-c2cc(-c3ncc(CN4C[C@@H](C)O[C@@H](C)C4)o3)c3cn[nH]c3c2)cc1NS(C)(=O)=O	0.86 °C	0.25 °C	0.39 °C	-0.09 °C	0.23 °C	0.64 °C	0.71 °C	1.06 °C	0.79 °C	0.49 °C
C=CC(=O)Nc1cccc(Oc2nc(Nc3ccc(N4CCN(C)CC4)cc3)nc3ccsc23)c1	1.44 °C	0.64 °C	0.99 °C	1.24 °C	1.38 °C	1.3 °C	1.96 °C	2.13 °C	2.26 °C	0.71 °C
Cc1nc(N)sc1-c1ccnc(Nc2ccc(N3CCOCC3)cc2)n1	3.37 °C	1.11 °C	0.62 °C	3.79 °C	1.2 °C	1.67 °C	2.84 °C	5.04 °C	2.31 °C	1.72 °C
CN(c1ccccc1CNc1nc(Nc2ccc3c(c2)CC(=O)N3)ncc1C(F)(F)F)S(C)(=O)=O	11.6 °C	1.85 °C	0.4 °C	6.91 °C	2.93 °C	3.16 °C	5.31 °C	5.87 °C	3.54 °C	2.86 °C
COc1ccc(CC(=O)Nc2nc3c(s2)CCc2ccccc2-3)cc1OC	1.49 °C	-0.24 °C	0.51 °C	0.4 °C	0.36 °C	0.29 °C	0.43 °C	0.71 °C	1.33 °C	0.15 °C
CNC(=O)CN1CCC(Oc2cc3c(Nc4cccc(Cl)c4F)ncnc3cc2OC)CC1 [Sapitinib (AZD8931)]	0.58 °C	0.5 °C	-0.02 °C	0.79 °C	0.05 °C	0.05 °C	0.22 °C	3.22 °C	0.11 °C	0.35 °C
C[C@@H]1CCN(C(=O)CC#N)C[C@@H]1N(C)c1ncnc2[nH]ccc12	0.35 °C and 0.85 °C	0.3 °C and 0.25 °C	0.21 °C and 0.74 °C	0.19 °C and 0.26 °C	0.12 °C and 0.5 °C	0.32 °C and 0.68 °C	0.11 °C and 0.63 °C	0.38 °C and 0.48 °C	0.3 °C and 0.6 °C	-0.01 °C and 0.47 °C
